The text below walks through data of PubChem BioAssay.

Test [1] in a line: anti-His antibody binders, primary screen, artefact control for SMM control protein annotation, biochemical, small-molecule microarray, 635 nm fluorescence (AID 1128).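 Also: score merges feature fluorescence with signal-to-noise for each printed compound spot.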 The settings on record: anti-His Alexa647 antibody binding, higher = more signal.
Test [2] concerns Human papillomavirus type 1a E7 protein (residues 1-88). The experiment in a line: HPV1a E7 small-molecule binders, primary screen, biochemical, small-molecule microarray, residues 1-88, 635 nm (AID 1129). The settings on record: small-molecule microarray binding, fluorescence 635 nm; higher = more signal.
Test [3] has as its target Focal adhesion kinase 1 (Homo sapiens) (UniProt Q05397). Nature of the test: small-molecule microarray binders of FAK, primary screen, biochemical, 635/667 nm fluorescence, BSA, DTT (AID 1130).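 Also: composite of spot emission at 667 nm and signal to noise over triplicate slides.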 Conditions: PTK2 binding, 635 nm fluorescence, higher = more signal.
The subject of test [4] is Fibrinogen (Alexa647-labelled). The experiment in a line: fibrinogen binders on compound microarrays, profiling panel, artefact control for SMM control-protein annotation, biochemical, small-molecule microarray, 635/667 nm fluorescence (AID 1131).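 Also: z-score merges 667 nm fluorescence with per-spot signal-to-noise over triplicate slides.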 The settings on record: fibrinogen-A647 binding fluorescence, higher = more signal.
For test [5], the target named is Follistatin (Homo sapiens) (UniProt P19883). The experiment in a line: follistatin binders on small-molecule microarrays, primary screen, biochemical, small-molecule microarray, 635/667 nm fluorescence (AID 1132). Conditions: FST binding, 635 nm fluorescence, higher = more signal.
Sequence of Follistatin (Homo sapiens) (P19883 whole entry, looked up): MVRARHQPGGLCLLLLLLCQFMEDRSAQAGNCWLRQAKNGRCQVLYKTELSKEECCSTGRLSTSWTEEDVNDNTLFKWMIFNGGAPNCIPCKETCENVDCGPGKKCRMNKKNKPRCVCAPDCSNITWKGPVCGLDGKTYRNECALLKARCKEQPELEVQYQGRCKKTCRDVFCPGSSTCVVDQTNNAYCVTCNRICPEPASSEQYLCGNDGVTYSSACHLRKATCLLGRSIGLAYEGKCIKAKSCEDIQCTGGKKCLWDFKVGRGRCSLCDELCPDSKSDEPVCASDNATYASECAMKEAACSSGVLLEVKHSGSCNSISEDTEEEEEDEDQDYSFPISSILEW
For test [6], the target named is Fibroblast growth factor 2 (Homo sapiens) (UniProt P09038). The experiment in a line: FGF2 binders on small-molecule microarrays, primary screen, biochemical, small-molecule microarray, 635/667 nm fluorescence (AID 1133). The settings on record: small-molecule microarray binding, FGF2, fluorescence 635/667; higher = more signal.
Sequence of Fibroblast growth factor 2 (Homo sapiens) (P09038 whole entry, looked up): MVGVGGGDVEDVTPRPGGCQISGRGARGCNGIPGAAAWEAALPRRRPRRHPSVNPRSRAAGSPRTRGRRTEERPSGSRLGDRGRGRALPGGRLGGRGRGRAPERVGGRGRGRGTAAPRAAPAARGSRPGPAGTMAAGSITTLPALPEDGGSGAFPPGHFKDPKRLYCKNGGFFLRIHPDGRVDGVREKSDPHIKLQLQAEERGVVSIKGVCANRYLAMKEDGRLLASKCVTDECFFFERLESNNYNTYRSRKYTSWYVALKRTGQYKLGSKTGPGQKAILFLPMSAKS
Test [7] can be described thus: mitochondrial membrane potential change in A549 cells, profiling panel, cell-based, JC-1 fluorescence, basal, 24 h, 100 nL (AID 1138).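 Also: A549 lung adenocarcinoma cells under basal conditions with no added stimulus; test concentration not given here.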 The settings on record: higher = more signal.
The next test concerns Lefty1. Nature of the test: Lefty1 binders on small-molecule microarrays, primary screen, biochemical, small-molecule microarray, 635/667 nm fluorescence (AID 1139). Conditions: small-molecule microarray binding, fluorescence 635/667; higher = more signal.
In test [8] the test system is wheat germ agglutinin (Triticum aestivum), Alexa647-labelled. Nature of the test: wheat germ agglutinin binders on compound microarrays, profiling panel, artefact control for SMM control-protein annotation, biochemical, small-molecule microarray, 635/667 nm fluorescence (AID 1140).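 Also: score merges 667 nm feature emission with signal to noise over triplicate slides.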 The settings on record: WGA-A647 binding, 635 nm fluorescence, higher = more signal.
For test [9], the target named is Luciferin 4-monooxygenase (Photinus pyralis) (UniProt P08659). The experiment in a line: firefly luciferase enzyme inhibitors, primary screen, biochemical, luminescence, purified enzyme, 2006 set (AID 1141).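 Also: cell-free assay with purified firefly luciferase at 100 ng per well in PBS; test concentration not given here.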 The settings on record: SteadyGlo luminescence, 30 min, higher = more signal, called active from +8 up or from −8 down.
Sequence of Luciferin 4-monooxygenase (Photinus pyralis) (P08659 whole entry, looked up): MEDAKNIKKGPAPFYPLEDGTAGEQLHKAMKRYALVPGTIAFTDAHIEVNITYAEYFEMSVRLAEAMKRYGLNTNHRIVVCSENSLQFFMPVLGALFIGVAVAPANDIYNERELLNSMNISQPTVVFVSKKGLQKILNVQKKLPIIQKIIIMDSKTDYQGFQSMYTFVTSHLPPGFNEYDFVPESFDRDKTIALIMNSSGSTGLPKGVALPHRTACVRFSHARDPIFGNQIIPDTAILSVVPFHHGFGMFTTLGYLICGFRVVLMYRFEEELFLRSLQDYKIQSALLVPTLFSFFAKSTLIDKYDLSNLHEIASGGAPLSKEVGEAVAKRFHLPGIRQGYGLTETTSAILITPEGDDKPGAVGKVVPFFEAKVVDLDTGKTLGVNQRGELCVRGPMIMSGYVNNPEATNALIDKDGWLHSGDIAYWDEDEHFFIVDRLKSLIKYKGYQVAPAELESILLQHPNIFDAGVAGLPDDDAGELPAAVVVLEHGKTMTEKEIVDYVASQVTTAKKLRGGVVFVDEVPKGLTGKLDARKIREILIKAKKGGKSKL
In test [10] the test system is Wnt5a (protein binding on small-molecule microarray). The experiment in a line: Wnt5a binders on small-molecule microarray, primary screen, biophysical, 635/667 nm fluorescence (AID 1142).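 Also: fluorescence read at 667 nm with signal to noise per printed feature.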 Conditions: 635 nm fluorescence, higher = more signal.
A short description of test [11]: cell viability in Huh7 cells, primary screen, cytotoxicity control for HCV replication inhibitor project, CellTiter-Glo luminescence, basal, 48 h (AID 1143).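 Also: Huh7 hepatoma cells carrying a hepatitis C replication reporter with no stimulus; test concentration not given here.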 Conditions: Huh7 HCV replicon, higher = more signal, called active from +8 up or from −8 down. For orientation: ATP-based viability assays read luminescence as a measure of living cells.
Test [12] in a line: P. aeruginosa biofilm formation inhibitors, primary screen, PAO1 strain, BacTiter-Glo luminescence, LB-PBS (AID 1144). The settings on record: 12 h, higher = more signal.
Test [13] in a line: CREB reporter modulators without forskolin, primary screen, cell-based, PC12, CRE-LacZ reporter, unstimulated (AID 1145). The settings on record: no forskolin, luminescence, 4.5 h, higher = more signal, called active from +8 up or from −8 down.
Test [14] is described as follows: CREB reporter modulators under forskolin, primary screen, cell-based, PC12, CRE-LacZ reporter, forskolin-stimulated (AID 1146).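 Also: PC12 cells with 6xCRE LacZ reporter stimulated by forskolin 10 µM; beta-galactosidase reporter signal reflecting CREB driven transcription.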 Conditions: luminescence, 4.5 h, higher = more signal, called active from +8 up or from −8 down.
Test [15] concerns the target Streptavidin (Streptomyces avidinii) (UniProt P22629). Nature of the test: streptavidin binders on small-molecule microarray, primary screen, artefact control for SMM compound annotation, biophysical, 635/667 nm fluorescence (AID 1147).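 Also: signal reflects streptavidin binding to arrayed compounds as a control protein.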 Conditions: streptavidin binding, higher = more signal.
The nature of test [16]: small-molecule binders of probe aInhba, primary screen, biochemical, small-molecule microarray, 635/667 nm fluorescence (AID 1148).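 Also: score merges 667nm spot fluorescence with signal-to-noise for antibody binding to printed compounds.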 Conditions: higher = more signal.
The target in test [17] is Torsin-1A (Homo sapiens) (UniProt O14656). The experiment in a line: torsin A binders from cell lysate, primary screen, small-molecule microarray, wild-type, 635/667 nm (AID 1149). Conditions: COS7 hTOR1A-WT lysate, 635 nm fluorescence, higher = more signal.
Sequence of Torsin-1A (Homo sapiens) (O14656 whole entry, looked up): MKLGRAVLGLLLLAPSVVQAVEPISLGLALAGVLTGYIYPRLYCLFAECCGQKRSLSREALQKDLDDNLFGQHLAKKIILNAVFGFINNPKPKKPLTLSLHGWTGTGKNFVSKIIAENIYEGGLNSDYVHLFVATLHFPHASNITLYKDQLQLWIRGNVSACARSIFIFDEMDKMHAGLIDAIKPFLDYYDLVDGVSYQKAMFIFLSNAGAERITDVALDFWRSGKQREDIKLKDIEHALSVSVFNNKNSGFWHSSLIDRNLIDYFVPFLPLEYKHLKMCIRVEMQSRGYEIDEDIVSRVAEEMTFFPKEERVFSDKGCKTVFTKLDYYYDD
For test [18] the target is unchanged. Nature of the test: small-molecule binders of mutant TOR1A in lysate, primary screen, cell lysate, small-molecule microarray, COS7 lysate, 635/667 nm fluorescence (AID 1150).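 Also: score pools 667 nm emission and signal to noise measuring lysate protein binding.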 The settings on record: COS7 hTOR1A mutant lysate, 635 nm fluorescence, higher = more signal.
The subject of test [19] is Sonic hedgehog protein (Shh). The experiment in a line: small-molecule binders of Shh protein, primary screen, biochemical, small-molecule microarray, 635/667 nm fluorescence (AID 1151).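 Also: Shh protein binding to compounds spotted on small-molecule microarray slides; score combines spot fluorescence intensity with signal-to-noise across triplicate slides.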 Conditions: small-molecule microarray binding, 635 nm fluorescence; higher = more signal.

Calls of active or inactive are those of the source. Unless noted, no rule for the calls is given here.

Sequence of Streptavidin (Streptomyces avidinii) (P22629 whole entry, looked up): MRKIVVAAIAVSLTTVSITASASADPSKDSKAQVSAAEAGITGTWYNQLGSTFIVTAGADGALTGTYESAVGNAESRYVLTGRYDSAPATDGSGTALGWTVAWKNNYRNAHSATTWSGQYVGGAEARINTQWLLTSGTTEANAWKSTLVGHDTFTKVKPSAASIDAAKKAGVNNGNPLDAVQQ
Sequence of Focal adhesion kinase 1 (Homo sapiens) (Q05397 whole entry, looked up): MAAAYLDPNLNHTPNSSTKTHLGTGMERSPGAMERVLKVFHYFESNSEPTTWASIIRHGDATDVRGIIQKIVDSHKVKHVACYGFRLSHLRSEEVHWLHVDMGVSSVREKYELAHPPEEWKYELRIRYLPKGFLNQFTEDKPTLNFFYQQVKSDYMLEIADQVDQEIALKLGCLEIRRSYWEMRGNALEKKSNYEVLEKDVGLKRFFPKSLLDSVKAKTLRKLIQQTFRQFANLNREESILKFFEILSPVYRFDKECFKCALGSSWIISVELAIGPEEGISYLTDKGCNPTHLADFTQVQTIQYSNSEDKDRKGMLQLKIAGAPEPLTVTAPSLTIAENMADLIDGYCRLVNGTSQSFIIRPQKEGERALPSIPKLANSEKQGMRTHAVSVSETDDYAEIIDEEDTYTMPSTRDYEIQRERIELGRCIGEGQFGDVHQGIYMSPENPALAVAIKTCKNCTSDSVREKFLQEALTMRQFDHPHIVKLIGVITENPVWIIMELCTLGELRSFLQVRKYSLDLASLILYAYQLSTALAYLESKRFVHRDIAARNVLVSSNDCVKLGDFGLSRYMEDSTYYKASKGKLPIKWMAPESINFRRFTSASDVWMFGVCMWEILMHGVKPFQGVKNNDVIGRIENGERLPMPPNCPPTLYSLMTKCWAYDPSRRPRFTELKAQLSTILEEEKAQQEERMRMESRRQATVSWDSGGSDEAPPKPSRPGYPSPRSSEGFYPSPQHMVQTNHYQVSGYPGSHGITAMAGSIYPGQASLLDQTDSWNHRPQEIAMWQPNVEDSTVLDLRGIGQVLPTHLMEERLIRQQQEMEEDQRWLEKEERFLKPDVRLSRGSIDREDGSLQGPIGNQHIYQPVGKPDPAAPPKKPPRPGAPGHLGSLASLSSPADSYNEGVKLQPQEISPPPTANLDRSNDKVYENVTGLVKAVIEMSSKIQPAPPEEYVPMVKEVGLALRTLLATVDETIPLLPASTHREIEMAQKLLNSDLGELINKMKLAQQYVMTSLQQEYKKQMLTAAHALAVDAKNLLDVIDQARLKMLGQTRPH

As for `COC(=O)C=C(CC(O)c1cccc(Cl)c1)OC` (stereo not given), the composite z-score in test [1] is 1.14; in test [2], 1.15; in test [3], 0.0918; in test [4], 0.6; in test [5] it was -0.431; in test [6], -0.0579. The composite z-score was -0.492 in the test on Lefty1; 1.04 in test [8]; 0.321 in [10]; 0.307 in [15]; 1.09 in test [16]; 0.208 with Torsin-1A (Homo sapiens) [17]. Also, the composite z-score with Torsin-1A (Homo sapiens) [18] was 1.11; in [19] it was -0.425. In addition, the z-score in test [7] was -0.252; in test [9], 0.699 (inactive); in test [11] it was -2.41 (inactive); in [12] it was -0.179 (inactive); in [13] it was -0.116 (inactive); in [14] it was -0.809 (inactive).
With `COc1ccc([Si](C)(C)[C@H]2[C@H](CC(=O)N3CCC[C@H]3CO)O[C@@]3(C(=O)N(Cc4cccc(N5C(=O)c6cccc7cccc5c67)c4)c4ccccc43)[C@@H]2C)cc1`, the composite z-score in [1] amounted to 0.874; in [2] it was 0.614; in [3] it was 0.209; in test [4] it was 0.94; in [5], 1.17; in test [6], 0.7. Further, the composite z-score was determined as 1.52 with Lefty1; 0.571 in test [8]; 1.08 in [10]; 0.309 in test [15]; 0.392 in [16]; 0.84 with Torsin-1A (Homo sapiens) [17]. For the same molecule, the results for the composite z-score (in the test with Torsin-1A (Homo sapiens) [18]; in test [19]) were 0.836 and 2.21, respectively. For the same molecule, the z-score is 1.57 in test [7]; -0.75 (inactive) in test [9]; -3.59 (inactive) in test [11]; 0.346 (inactive) in test [12]; 1.46 (inactive) in [13]; 1.16 (inactive) in test [14].
In the case of `Cc1ccc(S[C@]2(C(=O)NCCN3CCOCC3)CC(=O)N(Cc3ccccc3)[C@@H]2c2ccc(CO)cc2I)cc1`, the composite z-score is 1.75 in test [1]; -0.104 in test [2]; 0.217 in test [3]; -1.42 in [4]; -0.422 in test [5]; -1.2 in test [6]. Also, the composite z-score was -1.08 in the test with Lefty1; -0.592 in [8]; 0.0376 in test [10]; -0.755 in test [15]; -0.0719 in test [16]; -1.46 in the test with Torsin-1A (Homo sapiens) [17]. Moreover, the composite z-score with Torsin-1A (Homo sapiens) [18] is 0.59; in test [19], -0.685. In addition, the z-score in [7] is 0.0777; in test [9], 0.4 (inactive); in test [11], -5.17 (inactive); in test [12] it was -0.779 (inactive); in test [13], -0.114 (inactive); in test [14], 1.8 (inactive).
For the molecule `[N-]=[N+]=Nc1ccccc1C[C@]1(C(=O)NCC(O)CO)N=C(c2ccc(OCCCO)cc2)O[C@H]1c1ccccc1N=[N+]=[N-]` (stereo not given in full), the composite z-score is 1.58 in [1]; -0.212 in [2]; 0.0567 in [3]; 0.578 in test [4]; -0.332 in test [5]; -0.83 in test [6]. Besides, the composite z-score is -0.435 with Lefty1; 0.543 in test [8]; 0.246 in test [10]; 0.0136 in test [15]; 0.192 in test [16]; -0.0376 with Torsin-1A (Homo sapiens) [17]. Moreover, the composite z-score was 0.585 with Torsin-1A (Homo sapiens) [18] and -0.524 in [19]. In addition, the z-score was 0.0494 in test [7]; -3.26 (inactive) in test [9]; -3.86 (inactive) in test [11]; -0.0958 (inactive) in test [12]; 1.05 (inactive) in test [13]; -1.49 (inactive) in [14].
Regarding `C#CCNC(=O)[C@H](Cc1ccccc1)NC(=O)CCC(=O)O`, the composite z-score in test [1] is -1.08; in test [2], -0.912; in [3], -0.318; in test [4], -1.74; in test [5], -1.69; in test [6] it was -0.246. Further, the composite z-score is -0.804 in the test on Lefty1; -1.19 in [8]; -0.0994 in test [10]; -0.869 in test [15]; -0.146 in test [16]; 0.119 with Torsin-1A (Homo sapiens) [17]. Further, the composite z-score with Torsin-1A (Homo sapiens) [18] is 0.544; in test [19], -0.192. Also, the z-score was -0.68 in test [7]; 0.0223 (inactive) in test [9]; 0.0187 (inactive) in test [11]; 0.743 (inactive) in test [12]; 0.656 (inactive) in test [13]; 0.301 (inactive) in test [14].
